Calls of active or inactive are those of the source. Rule for the calls: active = hit-call score of the fitted dose curve at least 0.9, where 1 is the maximum; inactive = score below 0.9.
Assays:
[1] = ATG_E_Box_CIS: Attagene CIS-FACTORIAL HepG2 Assay for human Enhancer Box (E-box) (AID 2282936); settings: HepG2 E-box cis-reporter transcription, actives raise or lower the signal
Outline: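 HepG2 cells transiently transfected with multiplexed cis-element reporter units sensing endogenous transcription factor activity; 24 h compound exposure. Reporter mRNA measured by RT-PCR, 6-FAM primer extension, HpaI digestion and capillary electrophoresis; bidirectional fit versus DMSO.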

[2] = ATG_M_61_CIS: Attagene CIS-FACTORIAL HepG2 Assay for M61 Transcription Factor (Internal Marker) (AID 2282937); settings: HepG2 Attagene CIS-FACTORIAL M61 internal marker reporter; actives raise or lower the signal
Outline: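 HepG2 cells transiently transfected with multiplexed cis-promoter reporter units reporting endogenous transcription factor activity, measured 24 h after dosing. Reporter mRNA quantified by RT-PCR and capillary electrophoresis; bidirectional fit against DMSO baseline.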

[3] = ATG_EGR_CIS: Attagene CIS-FACTORIAL HepG2 Assay for human Early Growth Response 1 (EGR1) (AID 2282938); settings: HepG2 Attagene CIS-FACTORIAL EGR reporter mRNA; actives raise or lower the signal
Outline: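 HepG2 cells transiently transfected with cis-element-driven multiplexed reporter units, dosed for 24 h. EGR1-element reporter mRNA quantified by RT-PCR, 6-FAM labelling, HpaI digestion and capillary electrophoresis; bidirectional fit versus DMSO.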

[4] = ATG_M_19_CIS: Attagene CIS-FACTORIAL HepG2 Assay for M19 Transcription Factor (Internal Marker) (AID 2282939); settings: HepG2 Attagene CIS-FACTORIAL M19 internal marker reporter; actives raise or lower the signal
Outline: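 Transfect HepG2 with MRTU reporter library → dose chemical, 24 h → isolate total RNA, reverse-transcribe with oligo(dT) → PCR, 6-FAM label, HpaI cut (2 h, 37 C) → capillary electrophoresis. Bidirectional fit vs DMSO.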

[5] = ATG_ERE_CIS: Attagene CIS-FACTORIAL HepG2 Assay for Estrogen Response Element (ERE) (AID 2282940); settings: HepG2 ERE cis-reporter, Attagene RNA transcript; actives raise or lower the signal
Outline: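 Transient MRTU transfection of human HepG2; cis-element promoters; 24 h dosing; total RNA → RT (oligo dT) → PCR → 6-FAM primer extension → HpaI digest → CE fluorescence. Bidirectional fit, DMSO baseline.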

[6] = ATG_Ets_CIS: Attagene CIS-FACTORIAL HepG2 Assay for human Erythroblast Transformation Specific (ETS) (AID 2282941); settings: HepG2 ETS cis-reporter transcription, actives raise or lower the signal
Outline: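 After transient cis-reporter transfection, HepG2 cells receive test chemical for 24 h. Reporter mRNA levels, measured by RT-PCR and capillary electrophoresis fluorescence, are analysed bidirectionally relative to the DMSO baseline.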

[7] = molecular target: Hepatocyte nuclear factor 3-beta (Homo sapiens) (UniProt Q9Y261); test: ATG_FoxA2_CIS: Attagene CIS-FACTORIAL HepG2 Assay for human Forkhead box A2 (FOXA2) (AID 2282942); settings: HepG2 cis-reporter transcription factor activity, 24 h; actives raise or lower the signal
Chain of Hepatocyte nuclear factor 3-beta (Homo sapiens) (Q9Y261 whole entry, looked up): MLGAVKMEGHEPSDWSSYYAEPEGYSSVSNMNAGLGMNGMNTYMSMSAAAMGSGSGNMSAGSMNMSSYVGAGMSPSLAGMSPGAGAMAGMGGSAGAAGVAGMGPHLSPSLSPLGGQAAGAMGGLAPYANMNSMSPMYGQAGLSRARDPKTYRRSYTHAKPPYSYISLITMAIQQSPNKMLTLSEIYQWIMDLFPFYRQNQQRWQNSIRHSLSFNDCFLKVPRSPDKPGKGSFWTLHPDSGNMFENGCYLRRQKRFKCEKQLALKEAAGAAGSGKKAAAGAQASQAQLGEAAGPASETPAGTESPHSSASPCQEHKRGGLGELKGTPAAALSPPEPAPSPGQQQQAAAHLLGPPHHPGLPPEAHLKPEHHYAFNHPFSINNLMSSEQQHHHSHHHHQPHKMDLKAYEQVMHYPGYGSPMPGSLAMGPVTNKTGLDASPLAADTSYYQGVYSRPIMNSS
Outline: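 HepG2 transiently transfected with a multiplexed cis-promoter reporter library read endogenous FOXA2 activity. After 24 h compound exposure, reporter mRNA was quantified by RT-PCR, HpaI digestion and capillary electrophoresis. Bidirectional fit against DMSO.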

[8] = ATG_FoxO_CIS: Attagene CIS-FACTORIAL HepG2 Assay for human Forkhead box O (FoxO) (AID 2282943); settings: HepG2 Attagene cis-reporter, FoxO element, mRNA; actives raise or lower the signal
Outline: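 HepG2 cells transiently transfected with cis-promoter-driven multiple reporter transcription units; 24 h after chemical dosing, reporter mRNA quantified by RT-PCR, fluorescent primer extension, HpaI digestion and capillary electrophoresis. Bidirectional fitting versus DMSO baseline.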

[9] = ATG_GATA_CIS: Attagene CIS-FACTORIAL HepG2 Assay for human GATA Binding Protein (AID 2282944); settings: HepG2 GATA cis-element reporter, Attagene multiplex mRNA; actives raise or lower the signal
Outline: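 Transient MRTU transfection, HepG2, 24 h compound exposure. Total RNA → oligo(dT) RT → PCR → 6-FAM primer extension → HpaI cut → CE. Bidirectional fit vs DMSO.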

[10] = ATG_GLI_CIS: Attagene CIS-FACTORIAL HepG2 Assay for human Zinc Finger Protein GLI1 (AID 2282945); settings: HepG2, Attagene cis-factorial reporter mRNA, GLI element; actives raise or lower the signal
Outline: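 HepG2 cells transiently transfected with cis-promoter multiplexed reporter units report endogenous transcription factor activity. After 24 h chemical exposure, reporter mRNA was quantified by RT-PCR, 6-FAM labelling, HpaI digestion and capillary electrophoresis, with bidirectional fitting against DMSO.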

[11] = molecular target: Bile acid receptor (Homo sapiens) (UniProt Q96RI1); test: ATG_IR1_CIS: Attagene CIS-FACTORIAL HepG2 Assay for human Nuclear Receptor Subfamily 1 Group H Member 4 (NR1H4), IR1 submotif (AID 2282946); settings: IR1 reporter transcription, actives raise or lower the signal
Chain of Bile acid receptor (Homo sapiens) (Q96RI1 whole entry, looked up): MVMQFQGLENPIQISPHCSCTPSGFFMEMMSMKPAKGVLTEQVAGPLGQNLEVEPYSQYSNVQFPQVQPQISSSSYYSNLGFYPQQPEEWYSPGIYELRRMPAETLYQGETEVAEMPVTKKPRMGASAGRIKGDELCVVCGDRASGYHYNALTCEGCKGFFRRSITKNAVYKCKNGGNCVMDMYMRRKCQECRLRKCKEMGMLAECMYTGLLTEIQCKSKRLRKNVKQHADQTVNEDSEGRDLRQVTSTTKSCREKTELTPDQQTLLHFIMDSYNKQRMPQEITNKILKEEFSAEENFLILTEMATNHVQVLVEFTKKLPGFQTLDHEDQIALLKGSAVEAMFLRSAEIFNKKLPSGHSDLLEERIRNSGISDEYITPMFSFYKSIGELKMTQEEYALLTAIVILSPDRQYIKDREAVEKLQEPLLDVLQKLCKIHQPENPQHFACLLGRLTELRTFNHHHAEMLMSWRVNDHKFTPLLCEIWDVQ
Outline: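 Transient MRTU transfection, HepG2; 24 h dosing; RNA → RT-PCR → 6-FAM primer extension → HpaI digest → capillary electrophoresis fluorescence. Gain/loss of signal fitted relative to DMSO.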

[12] = ATG_GRE_CIS: Attagene CIS-FACTORIAL HepG2 Assay for human Glucocorticoid Response Elements (GRE) (AID 2282947); settings: HepG2 GRE cis-reporter, Attagene multiplex mRNA; actives raise or lower the signal
Outline: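 HepG2 cells transiently transfected with multiple cis-promoter reporter units measure endogenous TF activity; 24 h compound exposure. Reporter mRNA quantified by RT-PCR, FAM labelling, HpaI digestion and capillary electrophoresis; bidirectional fit vs DMSO baseline.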

[13] = ATG_ISRE_CIS: Attagene CIS-FACTORIAL HepG2 Assay for human Interferon Regulatory Factor 1 (IRF1) binding to an Interferon-Stimulated Response Element (ISRE) (AID 2282948); settings: HepG2 ISRE cis-reporter (Attagene), mRNA transcription readout; actives raise or lower the signal
Outline: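 Quantitation relies on labelled RT-PCR fragments separated by capillary electrophoresis. Human HepG2 cells bearing cis-promoter reporter constructs were treated 24 h; DMSO served as baseline for bidirectional fitting.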

[14] = ATG_M_32_CIS: Attagene CIS-FACTORIAL HepG2 Assay for M32 Transcription Factor (Internal Marker) (AID 2282949); settings: HepG2 Attagene cis-factorial M32 reporter, mRNA; actives raise or lower the signal;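 note: background control marker of the multiplexed CIS panel rather than a real target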
Outline: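 Internal background marker read-out: RT-PCR/capillary electrophoresis fluorescence of reporter transcripts from transiently transfected HepG2 cells after 24 h chemical exposure. Activity fitted bidirectionally relative to DMSO negative control.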

[15] = ATG_M_06_CIS: Attagene CIS-FACTORIAL HepG2 Assay for M06 Transcription Factor (Internal Marker) (AID 2282950); settings: HepG2 Attagene CIS-FACTORIAL M06 internal marker reporter; actives raise or lower the signal
Outline: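 Read-out is fluorescence of labelled reporter cDNA fragments resolved by capillary electrophoresis after RT-PCR. Cells: HepG2 carrying transfected cis-promoter reporter units, treated 24 h. Gain or loss of signal fitted relative to DMSO.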

[16] = molecular target: Hypoxia-inducible factor 1-alpha (Homo sapiens) (UniProt Q16665); test: ATG_HIF1a_CIS: Attagene CIS-FACTORIAL HepG2 Assay for human Hypoxia Inducible Factor 1 (HIF1A) (AID 2282951); settings: HepG2 Attagene cis-factorial HIF1a reporter transcription; actives raise or lower the signal
Chain of Hypoxia-inducible factor 1-alpha (Homo sapiens) (Q16665 whole entry, looked up): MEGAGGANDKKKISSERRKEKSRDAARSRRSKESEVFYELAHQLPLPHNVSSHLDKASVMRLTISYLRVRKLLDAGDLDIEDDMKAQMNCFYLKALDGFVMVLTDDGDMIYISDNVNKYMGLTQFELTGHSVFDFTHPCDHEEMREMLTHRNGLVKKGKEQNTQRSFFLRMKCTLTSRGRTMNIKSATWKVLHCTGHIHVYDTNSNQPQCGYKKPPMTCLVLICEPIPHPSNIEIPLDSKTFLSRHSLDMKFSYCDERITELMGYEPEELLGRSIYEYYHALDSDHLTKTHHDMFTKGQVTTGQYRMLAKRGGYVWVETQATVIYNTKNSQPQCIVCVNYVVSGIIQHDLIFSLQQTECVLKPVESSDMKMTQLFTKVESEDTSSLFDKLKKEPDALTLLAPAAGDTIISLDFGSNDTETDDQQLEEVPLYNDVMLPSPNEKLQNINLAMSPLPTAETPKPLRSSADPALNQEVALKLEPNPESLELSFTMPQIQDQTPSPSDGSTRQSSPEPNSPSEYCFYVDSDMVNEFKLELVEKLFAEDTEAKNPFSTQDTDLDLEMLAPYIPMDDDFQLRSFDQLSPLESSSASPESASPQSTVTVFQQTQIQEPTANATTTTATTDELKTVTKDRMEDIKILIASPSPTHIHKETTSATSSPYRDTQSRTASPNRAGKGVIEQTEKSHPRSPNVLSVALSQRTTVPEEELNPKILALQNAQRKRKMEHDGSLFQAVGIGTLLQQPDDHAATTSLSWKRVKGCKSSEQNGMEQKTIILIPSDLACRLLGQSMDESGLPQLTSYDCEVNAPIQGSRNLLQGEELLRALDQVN
Outline: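 HepG2 cells transiently transfected with multiple cis-regulated reporter transcription units measure endogenous transcription factor activity. After 24 h exposure, reporter mRNA is quantified by RT-PCR with 6-FAM labelling, HpaI digestion and capillary electrophoresis. Bidirectional fitting against DMSO.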

[17] = molecular target: Hepatocyte nuclear factor 6 (Homo sapiens) (UniProt Q9UBC0); test: ATG_HNF6_CIS: Attagene CIS-FACTORIAL HepG2 Assay for human Hepatocyte Nuclear Factor 6 (HNF6) (AID 2282952); settings: HepG2 Attagene cis-factorial HNF6 reporter transcription; actives raise or lower the signal
Chain of Hepatocyte nuclear factor 6 (Homo sapiens) (Q9UBC0 whole entry, looked up, the tested form may be a part): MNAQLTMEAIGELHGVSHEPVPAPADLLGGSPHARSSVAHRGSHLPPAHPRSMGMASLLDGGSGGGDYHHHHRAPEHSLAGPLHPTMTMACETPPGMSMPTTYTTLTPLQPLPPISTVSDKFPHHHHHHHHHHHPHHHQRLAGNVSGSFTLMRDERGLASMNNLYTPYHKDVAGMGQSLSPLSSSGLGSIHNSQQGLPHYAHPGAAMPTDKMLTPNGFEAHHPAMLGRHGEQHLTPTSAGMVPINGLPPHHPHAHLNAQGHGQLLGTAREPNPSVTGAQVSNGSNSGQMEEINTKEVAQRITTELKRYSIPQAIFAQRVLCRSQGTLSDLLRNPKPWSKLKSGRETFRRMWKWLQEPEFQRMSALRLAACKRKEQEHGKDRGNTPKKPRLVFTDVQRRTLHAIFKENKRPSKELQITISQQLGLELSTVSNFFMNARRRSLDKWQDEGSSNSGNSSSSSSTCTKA
Outline: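 HepG2 cells transiently transfected with cis-element-driven multiplexed reporter units measuring endogenous transcription factor activity. After 24 h exposure, reporter mRNA quantified by RT-PCR, FAM-labelled fragments and capillary electrophoresis; bidirectional fitting versus DMSO.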

[18] = ATG_MRE_CIS: Attagene CIS-FACTORIAL HepG2 Assay for human Metal Responsive Element (MRE) (AID 2282954); settings: HepG2 MRE cis-reporter transcription, Attagene multiplex; actives raise or lower the signal
Outline: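 HepG2 cells transiently transfected with multiple cis-element reporter units measure endogenous MTF1-driven transcription. After 24 h compound exposure, reporter mRNA is quantified by RT-PCR with 6-FAM labelling, HpaI digestion and capillary electrophoresis; bidirectional fits versus DMSO.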

[19] = molecular target: Heat shock factor protein 1 (Homo sapiens) (UniProt Q00613); test: ATG_HSE_CIS: Attagene CIS-FACTORIAL HepG2 Assay for human Heat Shock Transcription Factor 1 (HSE) (AID 2282953); settings: HepG2 HSE cis-reporter, Attagene RNA transcription; actives raise or lower the signal
Chain of Heat shock factor protein 1 (Homo sapiens) (Q00613 whole entry, looked up): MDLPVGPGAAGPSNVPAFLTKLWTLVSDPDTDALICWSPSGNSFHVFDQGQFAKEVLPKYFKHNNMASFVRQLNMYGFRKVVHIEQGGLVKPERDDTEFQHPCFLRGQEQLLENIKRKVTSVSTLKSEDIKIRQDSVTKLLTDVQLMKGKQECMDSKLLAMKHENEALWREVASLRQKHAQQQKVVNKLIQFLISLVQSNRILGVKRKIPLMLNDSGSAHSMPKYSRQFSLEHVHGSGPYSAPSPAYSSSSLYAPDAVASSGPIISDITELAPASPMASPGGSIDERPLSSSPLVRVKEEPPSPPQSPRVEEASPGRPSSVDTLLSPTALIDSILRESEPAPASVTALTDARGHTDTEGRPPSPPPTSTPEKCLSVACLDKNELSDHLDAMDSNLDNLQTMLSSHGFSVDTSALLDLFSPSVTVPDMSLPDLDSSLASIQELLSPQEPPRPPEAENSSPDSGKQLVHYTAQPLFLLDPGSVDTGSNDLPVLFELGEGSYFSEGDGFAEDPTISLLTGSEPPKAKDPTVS
Outline: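 HepG2, transient MRTU transfection, cis-promoter reporters (endogenous TF activity). 24 h compound. RNA → oligo(dT) RT → PCR → 6-FAM primer extension → HpaI cut → CE. Bidirectional fit vs DMSO.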

[20] = ATG_PBREM_CIS: Attagene CIS-FACTORIAL HepG2 Assay for human Phenobarbital-responsive Enhancer Module (PBREM) (AID 2282955); settings: HepG2 PBREM cis-reporter, Attagene multiplexed transcription; actives raise or lower the signal
Outline: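 HepG2 cells transiently transfected with multiple cis-regulated reporter units measure endogenous transcription factor activity; 24 h compound exposure. Reporter mRNA quantified by RT-PCR, fluorescent labelling, HpaI digestion and capillary electrophoresis; bidirectional fit versus DMSO.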

Measured: AC50

CC(=O)OC(C)C
not listed: [19] | [20]
inactive: all other assays above

CC(C)=CCC/C(C)=C\C#N
inactive: all assays above

NNC(=O)c1cccc(C(=O)NN)c1
inactive: all assays above

NC(=O)N=NC(N)=O
not listed: [19]
inactive: all other assays above

O=C(O)c1cc2ccccc2nc1C(=O)O
not listed: [17] | [18]
inactive: all other assays above

Clc1nc2ccccc2s1
not listed: [20]
inactive: all other assays above

O=C1CC2CC1C1CCCC21 (centres undefined)
active: [5] 19.8 µM
inactive: all other assays above
